A short description of assay [1]: Viability qHTS for spleen associated tyrosine kinase inhibitor (SYKi) naive MV4-11 cells (AID 1963823). Further: nearly all actives have a fitted effect of over 40% in size. Further: potency means the concentration at half of the fitted maximal effect. In short, it runs like this: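 SYKi-naive MV4-11 AML cells, 500 per well, were exposed to library compounds for 72 hr at 37 C, 5% CO2. Viability was then read by CellTiter-Glo luminescence after 10 min at room temperature.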
A short description of assay [2]: Viability qHTS for spleen associated tyrosine kinase inhibitor (SYKi) drug resistant MV4-11 cells (AID 1963824). Further: nearly all actives have a fitted effect of over 35% in size. Further: potency means the concentration at half of the fitted maximal effect. The essentials:
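SYK inhibitor-resistant MV4-11 AML cells, 500 per well, added to predispensed compounds and incubated 72 hr at 37 C, 5% CO2. Viability measured by CellTiter-Glo luminescence after 10 min at room temperature.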

The nature of assay [3]: Cellular viability qHTS for adrenocortical cancer (ACC) cell line SW-13 (AID 1963989). Further: nearly all actives have a fitted effect of over 65% in size. Further: potency means the concentration at half of the fitted maximal effect.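 On activity (max response): cells grown in serum-free medium with ITS supplement; on the % scale 0 is the no-effect control and ±100 the full control effect.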 The following applies: SW-13 ACC cells viability, CellTiter-Glo, 48 h; activity (max response): active compounds read low. In short, it runs like this:
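Here, serum-free SW-13 cultures were dosed up to 46 uM. Following 48 h, ATP-dependent luminescence (CellTiter-Glo) reported viable cells, and logistic modeling produced IC50 values.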
In general terms: qHTS replaces the single test concentration by a dilution series.

Assay [4] in a line: Cellular viability qHTS for adrenocortical cancer (ACC) cell line NCI-H295R (AID 1963990). Further: nearly all actives have a fitted effect of over 60% in size. Further: potency means the concentration at half of the fitted maximal effect. In short, it runs like this: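 Viability of NCI-H295R after 48 h of treatment (final up to 46 uM) measured through cellular ATP luminescence.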
Assay [5] can be described thus: Quantitative highthroughput screen to assess conditional lethalithy of NOMO1 cells grown in RPMI1640 with dialyzed fetal bovine serum (RPMI+ds) (AID 1963877).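 Further: series mostly up to about 46 µM; 100% = DMSO control wells and 0% = empty wells; nearly all actives have a fitted effect of over 30% in size.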 In short, it runs like this:
(§1)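 Each medium arm—HPLM with 10% dialyzed FBS, or RPMI1640 with 5 mM glucose and 10% untreated or dialyzed FBS—was screened against an 11-point, 3-fold compound titration for 48 h at 37 °C, with CellTiter-Glo luminescence as endpoint.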

Assay [6] in a line: Quantitative highthroughput screen to assess conditional lethalithy of SEM cells grown in RPMI1640 with unreated serum (RPMI+s) (AID 1963883). Further: potency means the concentration at half of the fitted maximal effect; nearly all actives have a fitted effect of over 35% in size. In short, it runs like this:
as §1

Several values for one entry are separate records, joined by “and”; a condition that tells them apart may be missing. Equal entries are not always repeated. Records with an inconclusive call do not appear. Unmarked numbers belong to inactive results. Activity calls are given as the source filed them. The call rests on the fitted dose curve; in most records, active means well fitted curve in the direction sought with a large enough effect; inconclusive means small, poorly fitted or top-dose-only effect, or another doubt; inactive means no such curve, though single readings can be large; an effect the other way counts as inactive or inconclusive.

On to `CCN1CCCC1CNC(=O)C(O)(c1ccccc1)c1ccccc1` (stereo not given), for which the Potency result in assay [1] and in assay [2] was “inactive” in each case. The activity (max response) in assay [3] is -3.88%.

For `C[C@@]12OC(=O)[C@]1([C@@H](O)[C@@H]1C=CCCC1)NC(=O)[C@@H]2CCCl`, the Potency in assay [1] was 0.0209 µM (active); in assay [2] it was 23.5 nM (active); in assay [3], 501 nM (active); in assay [4] it was 398 nM (active).

`COc1ccc2c3c1O[C@H]1[C@@H](O)C=C[C@H]4[C@@H](C2)N(C)CC[C@@]341`: the Potency in assay [1] was 37.8 µM (active); in assay [2] it was 30000 nM (active); in assay [3], 14100 nM (active); in assay [4] it was 10000 nM (active).

For `CCC(OC(C)=O)C(CC(C)NC)(c1ccccc1)c1ccccc1` (stereo not given), the Potency is 43.7 µM (active) in assay [1], 31000 nM (active) in assay [2], 28200 nM (active) in assay [3] and 15800 nM (active) in assay [4].

Regarding `CO/C1=C/C(C)=C\[C@@H](C)[C@@H](O)[C@@H](C)C/C(C)=C\C=C/[C@H](OC)[C@@H]([C@@H](C)[C@@H](O)[C@H](C)[C@@]2(O)C[C@@H](O)[C@H](C)[C@@H](C(C)C)O2)OC1=O`, the Potency in assay [1] was 0.0221 µM (active); in assay [2], 22.1 nM (active); in assay [3] it was 245 nM (active); in assay [4], 43.5 nM (active).

As to `O=C(CCCN1CCC2(CC1)C(=O)NCN2c1ccccc1)c1ccc(F)cc1`, the Potency entry in assay [1], in assay [2] and in assay [4] was “inactive” in each case. Also, the activity (max response) in assay [3] is -12.3%.

In the case of `NCC(O)c1ccc(O)cc1` (stereo not given), the Potency result in assay [1], in assay [2] and in assay [4] was “inactive” throughout. The activity (max response) in assay [3] is 9.24%.

Take `C[C@H]1CCC/C=C/C2C[C@H](O)C[C@H]2[C@H](O)/C=C/C(=O)O1` (stereo not given in full): the Potency in assay [1] was 184 nM (active) and 148 nM (active); in assay [2], 92 nM (active) and 118 nM (active); in assay [3] it was 282 nM (active); in assay [4] it was 224 nM (active).

On to `CC[N+]1(CCOC(=O)C(O)(c2ccccc2)c2ccccc2)CCCCC1`, for which the Potency result in assay [1], in assay [2] and in assay [4] was “inactive” each time. Moreover, the activity (max response) in assay [3] was 4.14%.

Turning to `Cc1cccc(C)c1NC1=NCCCS1`, the Potency entry in assay [1], in assay [2] and in assay [4] was “inactive” each time. The activity (max response) in assay [3] is -0.0852%.

Consider `CN[C@@H](C)[C@H](O)c1ccccc1`, for which the Potency entry in assay [1], in assay [2] and in assay [4] was “inactive” in each case. Besides, the activity (max response) in assay [3] is -4.49%.

With `CC(=O)NC1CCSC1=O` (stereo not given), the Potency entry in assay [1], in assay [2] and in assay [4] was “inactive” each time. In assay [3], the activity (max response) is 9.14%.

Consider `C[C@@H]1O[C@@H](O[C@@H]2C=C3CC[C@@H]4[C@H](CC[C@]5(C)[C@@H](c6ccc(=O)oc6)CC[C@]45O)[C@@]3(C)CC2)[C@H](O)[C@H](O)[C@H]1O`, for which the Potency is 0.006 µM (active) in assay [1]; 7.5 nM (active) in assay [2]; 11.2 nM (active) and 7.3 nM (active) in assay [3]; 11.2 nM (active) and 7.3 nM (active) in assay [4].

With `C[C@@H]1O[C@@H](O[C@H]2C[C@@H](O)[C@]3(CO)[C@H]4[C@H](O)C[C@]5(C)[C@@H](C6=CC(=O)OC6)CC[C@]5(O)[C@@H]4CC[C@]3(O)C2)[C@H](O)[C@H](O)[C@H]1O`, the Potency in assay [1] is 119 nM (active) and 79.6 nM (active) and 46.8 nM (active); in assay [2], 84.1 nM (active) and 63.2 nM (active) and 33.2 nM (active); in assay [3] it was 20.6 nM (active) and 44.7 nM (active); in assay [4] it was 36.6 nM (active) and 56.2 nM (active).

Take `ClC1=C(Cl)C2(Cl)C(CBr)CC1(Cl)C2(Cl)Cl` (stereo not given): the Potency entry in assay [1], in assay [2] and in assay [4] was “inactive” each time. For the same compound, in assay [3], the activity (max response) is -7.86%.

Take `COCC(=O)N(c1c(C)cccc1C)C(C)C(=O)OC` (stereo not given): the Potency entry in assay [1], in assay [2] and in assay [4] was “inactive” throughout. Further, the activity (max response) in assay [3] is 0.998%.

For the compound `O=C(NC(=O)c1c(F)cccc1F)Nc1cc(Cl)c(OC(F)(F)C(F)C(F)(F)F)cc1Cl` (stereo not given), the Potency in assay [1] is 11.9 µM (active); in assay [2] it was 16800 nM (active). The Potency result in assay [4] is “inactive”.

Consider `C#CCN(C)[C@H](C)Cc1ccccc1`, for which the Potency result in assay [1], in assay [5] and in assay [4] was “inactive” throughout. In addition, the activity (max response) in assay [3] is 4.66% and -4.85%.

Turning to `COC(C)(C)CCCC(C)C/C=C/C(C)=C/C(=O)OC(C)C` (stereo not given), the Potency entry in assay [1] and in assay [4] was “inactive” each time. Besides, in assay [3], the activity (max response) is 12.4%.

For the compound `O=C(O)CCCc1ccc(N(CCCl)CCCl)cc1`, the Potency result in assay [1] and in assay [4] was “inactive” in each case. Besides, the Potency in assay [6] is 23.5 µM (active). In addition, the activity (max response) in assay [3] was 1.67% and -8.76%.

Turning to `CC(=O)OC1(c2ccccc2)CCN(CCc2ccccc2)CC1`, the Potency in assay [1] was 39.3 µM (active). Further, the activity (max response) in assay [3] was -14.1%.

Consider `Cc1nnc2n1-c1sc(CCc3ccc(CC(C)C)cc3)cc1C(c1ccccc1Cl)=NC2C` (stereo not given), for which the Potency in assay [1] was 5.8 µM (active); in assay [2] it was 4110 nM (active); in assay [4], 8200 nM (active).

For `O=C(NCCCNc1nc(Nc2ccc(N3CCOCC3)cc2)ncc1C1CC1)C1CCC1`, the Potency is 0.118 µM (active) in assay [1] and 166 nM (active) in assay [2]. The Potency entry in assay [4] was “inactive”.

The values above are taken from PubChem BioAssay (NCATS).
